This note sets out measurements from PubChem BioAssay.

The structures appear in SMILES notation.

Test [1] can be described thus: NFkB reporter suppression in cystic fibrosis bronchial cells – cell-based, uHTS hits, panel, cytotoxicity readout, dose response (AID 624344). To be noted: CF bronchial epithelial cells, PAF-induced NFkB reporter inhibition, with PAF, run 1; at 79 µM (top of the series) unless noted.
Assay in test [2]: as above
To be noted: CF bronchial epithelial cells, PAF-induced NFkB reporter inhibition, with PAF, run 2; at 79 µM (top of the series) unless noted.

Regarding `CC(C)CNC(=O)c1coc(=O)c(Br)c1`, the inhibition in test [1] was determined as 86%; in test [2], 63.6%.
The corresponding values for `O=c1c(-c2c(O)cc(O)c3c2O[C@H](c2ccc(O)cc2)CC3)c(-c2ccc(O)cc2)oc2cc(O)cc(O)c12` are 105% and 102%.
As to `Cc1ccc(-c2c(C#N)c(N)n3c(nc4ccccc43)c2C#N)cc1`, the values for the inhibition in test [1] and in test [2] were 109% [at 39.5 µM] and 50.7%, respectively.
As to `CC1Sc2ccc(Cl)cc2-c2nc(N)ncc21` (stereo not drawn), the inhibition stood at 102% in test [1] and 108% in test [2].
`CCOC(=O)COc1ccc2ccccc2c1/C=C/[N+](=O)[O-]`: the inhibition in test [1] was 100%; in test [2], 97.5%.
In the same order, the values of `CCCCN(c1ccccc1)c1ncnc(N)c1[N+](=O)[O-]` are 97.4% and 101%.
For the molecule `CCOc1ccc(-n2c(C)c(C(C)=O)c3cc(OC(C)=O)ccc32)cc1`, the inhibition was 89% in test [1] and 90% in test [2].
With `CC(=O)Nc1ccc(Nc2nc(-c3sc(NC(C)=O)nc3C)cs2)cc1`, the inhibition in test [1] turned out to be 103%; in test [2], 110%.
On to `Cc1nc([N+](=O)[O-])c(Sc2nc3ccccc3n2C)n1Cc1ccccc1`, for which the inhibition in test [1] was 101%; in test [2], 115%.
`C=CC[C@@H](CC(=O)N[C@H](CO)Cc1ccccc1)C(=O)NC[C@H](OC(=O)[C@@H](CC=C)Cc1ccc(F)cc1)c1ccccc1`: the inhibition in test [1] turned out to be 101%; in test [2], 108%.
For the molecule `COc1cccc(N2CCN(c3c(C#N)c(C(F)(F)F)nn3C)CC2)c1`, the inhibition in test [1] was found to be 111%; in test [2] it was 94.2%.
Regarding `COc1ccc(NC(=O)Nc2nnc(-c3ccncc3)s2)cc1`, the inhibition in test [1] is 67.9%; in test [2], 68.6%.
For `COc1ccc(CN(C(=O)CSc2nnc(-c3c[nH]c4ccccc34)o2)c2ccc(F)cc2)cc1OC`, the inhibition in test [1] is 101%; in test [2], 103%.
Regarding `CC1=C(C(=O)OCc2ccc3c(c2)OCO3)C(c2cccc([N+](=O)[O-])c2)NC(=O)N1` (stereo not drawn), the results for the inhibition in test [1] and in test [2] were 79.1% and 92.2% [at 19.8 µM], respectively.
